Experiment [1] has as its target Lysosomal acid glucosylceramidase (Homo sapiens) (UniProt P04062). As to the kind of experiment: Glucocerebrosidase-p2 (AID 348; in the data active = potency below about 10 µM; also: potency is read from the fitted curve at half-maximal effect). The settings on record: purified GBA, blue fluorogenic substrate, 40 min. Summed up: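 Normal human glucocerebrosidase (0.2 nM) with blue fluorogenic substrate (80 uM final) in citrate/phosphate pH 5.9 with 10mM sodium taurocholate, 0.01% tween-20; 40 min RT, NaOH/glycine stop; fluorescence Ex 365/Em 440; AC50 from a titration from 0.6 nM upwards.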

Experiment [2] can be described thus: AP1 Signaling Pathway (AID 357; active = well fitted curve in either direction with a large enough effect, not every such curve was filed as active;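 also: ME-180 reporter cells stimulated with EGF at its EC50 level; % is scaled to controls: 0 for no effect and ±100 for the full control effect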). The settings on record: ME-180 AP-1-bla reporter, EGF-induced, beta-lactamase ratio, 5 h; at 7.69 µM (top of the series) unless noted. The gist of the method: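 In this screen, ME-180 cells in Opti-MEM with 0.5% dialyzed FBS received EC50 EGF and compound titrations for 5 h. AP-1 reporter beta-lactamase was detected via CCF4 ratio, giving AC50 for positive and negative modulators.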

Experiment [3] concerns the target Cytochrome P450 1A2 (Homo sapiens) (UniProt P05177). As to the kind of experiment: p450-cyp1a2 (AID 410; calls by dose curve; also: potency is read from the fitted curve at half-maximal effect). The settings on record: recombinant CYP1A2, luciferin-ME demethylation, luminescence; series mostly up to 57 µM. Summed up:
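20nM CYP1A2, 100uM Luciferin-ME (=Km), 100mM KPO4; cpd 10 min RT; +NADPH regen, 60 min RT; stop/detect 20 min; luminescence. Normalized to furafylline 57 uM = full inhibition.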

Experiment [4] in a line: NFAT Signaling Pathway (AID 444; active = well fitted curve in either direction with a large enough effect, not every such curve was filed as active;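 also: carbachol stimulus at about its EC50 of 1 µM final; % is scaled to controls: 0 for no effect and ±100 for the full control effect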). As to conditions: Jurkat NFAT-bla M1, carbachol, beta-lactamase ratio, 5 h; at 7.69 µM (top of the series) unless noted. The gist of the method:
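Jurkat cells carrying an NFAT-driven β-lactamase reporter and co-transfected muscarinic M1 receptor were treated with compound plus carbachol (1 uM final, an EC50 level) for 5 h at 37 °C. CCF4 loading followed for 1 h at RT; 460/530 nm ratio gave %activity.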

Experiment [5] can be described thus: Stat Signaling Pathway (AID 446; active = well fitted curve in either direction with a large enough effect, not every such curve was filed as active;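 also: ME-180 cervical cancer cells given 40 pM IL-6 alongside compound; SIE-controlled beta-lactamase reporter measured as 460/530 nm FRET emission ratio; % is scaled to controls: 0 for no effect and ±100 for the full control effect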). As to conditions: ME-180 (cervical carcinoma) SIE beta-lactamase reporter, IL-6 stimulated, 5 h; at 7.69 µM (top of the series) unless noted. Summed up:
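FRET read-out (405 nm excitation, 460/530 nm emission) of a beta-lactamase reporter under a STAT-inducible element in ME-180 cervical carcinoma cells. Cells with compound receive 40 pM IL-6 for 5 h. Values are normalised to AC90 stimulation and AC90 JAK-inhibitor controls.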

For experiment [6], the target named is Glucocorticoid receptor (Homo sapiens) (UniProt P04150). As to the kind of experiment: GR-GFP Redistribution (AID 450;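 active = compounds whose dose series gives a full or clear partial fitted curve of increased nuclear translocation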; also: potency is read from the fitted curve at half-maximal effect). The settings on record: U2OS GR-GFP nuclear translocation, laser cytometry, 2 h.
Chain of Glucocorticoid receptor (Homo sapiens) (P04150 whole entry, looked up): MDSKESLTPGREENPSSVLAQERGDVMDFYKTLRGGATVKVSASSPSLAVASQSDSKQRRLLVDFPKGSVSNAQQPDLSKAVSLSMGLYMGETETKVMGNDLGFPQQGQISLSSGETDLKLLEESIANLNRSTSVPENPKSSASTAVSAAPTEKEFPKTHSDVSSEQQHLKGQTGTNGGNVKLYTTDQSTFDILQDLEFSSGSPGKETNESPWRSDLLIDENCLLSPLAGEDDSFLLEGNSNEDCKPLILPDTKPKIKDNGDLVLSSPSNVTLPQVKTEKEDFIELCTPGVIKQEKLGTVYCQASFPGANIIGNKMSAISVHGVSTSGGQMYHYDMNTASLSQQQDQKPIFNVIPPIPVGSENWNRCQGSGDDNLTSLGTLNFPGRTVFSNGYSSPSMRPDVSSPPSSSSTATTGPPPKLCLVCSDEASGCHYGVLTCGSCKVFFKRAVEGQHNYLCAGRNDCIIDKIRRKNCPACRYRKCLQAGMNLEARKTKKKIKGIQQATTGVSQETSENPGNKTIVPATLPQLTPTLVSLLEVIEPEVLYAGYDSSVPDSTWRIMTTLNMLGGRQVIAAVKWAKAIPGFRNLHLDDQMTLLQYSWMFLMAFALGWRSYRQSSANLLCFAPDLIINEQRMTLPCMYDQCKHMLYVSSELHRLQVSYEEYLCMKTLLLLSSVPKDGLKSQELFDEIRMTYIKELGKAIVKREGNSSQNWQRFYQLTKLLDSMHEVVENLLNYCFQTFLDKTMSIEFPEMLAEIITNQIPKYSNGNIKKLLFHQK
The target is the same in experiment [7]. As to the kind of experiment: GR-EFC Redistribution (AID 451; calls by dose curve; also: potency is read from the fitted curve at half-maximal effect). As to conditions: CHO-K1 GR-EFC translocation, beta-gal luminescence, 2 h. Summed up:
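CHO-K1 cells stably expressing nuclear-localized β-gal enzyme acceptor and GR fused C-terminally to the enzyme donor fragment; ligand-driven nuclear translocation restores β-gal by complementation. Compounds titrated up to 46 uM final, 2 h at 37 °C; luminescence read.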

Experiment [8] concerns the target Mitogen-activated protein kinase 10 (Mus musculus) (UniProt Q61831). As to the kind of experiment: JNK3 AlphaScreen Assay (AID 530; active = well fitted curve in either direction with a large enough effect, not every such curve was filed as active;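 also: kinase came from lysate of stimulated human HepG2 cells; % is scaled to controls: 0 for no effect and ±100 for the full control effect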). The settings on record: JNK3 lysate, c-Jun phosphorylation; series mostly up to 57.1 µM. The gist of the method: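 Biotinylated GST-cJun(1-79) served as substrate for JNK3 in HepG2 lysates stimulated with IL-1beta and TNF-alpha. ATP was 10 uM final, pH 7.6. Ser73 phosphorylation was quantified by AlphaScreen (680 nm excitation).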
On the technique in general: Alpha assays give light when donor and acceptor beads are brought close together.

Experiment [9] deals with 3',5'-cyclic-AMP phosphodiesterase 4B (Homo sapiens) (UniProt Q07343). As to the kind of experiment: qHTS Assay for Inhibitors of PDE-IV (AID 607; active = well fitted activation curve with a large enough effect in the main read-out, with a control signal flat, not every such curve was filed as active; also: % of control where 0% means no effect). The settings on record: HEK293 ACTOne CNG channel cells, membrane potential fluorescence; series mostly up to 22.9 µM. The gist of the method: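 Cell-based read-out of cAMP via a modified cyclic nucleotide-gated channel and membrane potential dye (535/590 nm) in HEK293 cells expressing PDE4 endogenously. Compounds tested up to 22.9 uM final; 100 uM RO 20-1724 reference.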
Chain of 3',5'-cyclic-AMP phosphodiesterase 4B (Homo sapiens) (Q07343 whole entry, looked up): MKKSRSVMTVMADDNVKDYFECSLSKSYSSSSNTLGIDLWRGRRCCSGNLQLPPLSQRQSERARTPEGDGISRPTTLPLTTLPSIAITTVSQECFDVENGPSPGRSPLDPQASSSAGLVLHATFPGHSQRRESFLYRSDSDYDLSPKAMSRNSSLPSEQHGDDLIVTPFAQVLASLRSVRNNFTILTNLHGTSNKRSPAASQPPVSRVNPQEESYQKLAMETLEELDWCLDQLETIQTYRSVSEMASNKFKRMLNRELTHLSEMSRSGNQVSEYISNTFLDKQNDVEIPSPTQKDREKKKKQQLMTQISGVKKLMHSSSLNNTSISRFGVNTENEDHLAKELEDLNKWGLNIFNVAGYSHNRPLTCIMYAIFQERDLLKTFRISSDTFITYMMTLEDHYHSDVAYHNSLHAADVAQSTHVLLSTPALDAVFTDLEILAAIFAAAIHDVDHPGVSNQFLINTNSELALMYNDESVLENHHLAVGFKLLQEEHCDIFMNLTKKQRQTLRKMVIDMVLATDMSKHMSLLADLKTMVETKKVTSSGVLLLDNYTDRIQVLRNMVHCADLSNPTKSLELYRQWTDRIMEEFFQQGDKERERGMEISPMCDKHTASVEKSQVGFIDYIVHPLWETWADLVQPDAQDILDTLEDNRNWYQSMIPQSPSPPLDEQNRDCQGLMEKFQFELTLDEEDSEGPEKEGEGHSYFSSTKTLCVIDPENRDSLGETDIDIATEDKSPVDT
Background: qHTS replaces the single test concentration by a dilution series.

The nature of experiment [10]: qHTS Assay for Lipid Storage Modulators (AID 1519; calls by dose curve). The settings on record: Drosophila S3 cells, BODIPY lipid droplet/cell ratio, laser cytometry, cells loaded with oleic acid; for activity change, negative = inhibition: at 57.5 µM (top of the series). Summed up:
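Cells seeded at 5,000 per well were treated with compounds over a concentration series and loaded with oleic acid (400 uM, as added). Lipid droplet fluorescence (488 nm excitation, 500-530 nm channel) was read by laser-scanning cytometry and normalized to 20 uM Triacsin C.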

The target of experiment [11] is Dual specificity protein kinase CLK4 (Homo sapiens) (UniProt Q9HAZ1). As to the kind of experiment: qHTS Assay for Inhibitors of CDC-like Kinase 4 (Kinase-Glo Assay) (AID 1770). Also: % is scaled to controls: 0 for no effect and ±100 for the full control effect; nearly all actives have a fitted effect of over 65% in size. As to conditions: recombinant Clk4, Kinase-Glo ATP depletion luminescence; series mostly up to 66.7 µM. The gist of the method:
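Clk4 25 nM, RS peptide 100 uM, ATP 1 uM, pH 7.5 Tris, 10 mM MgCl2, 2.5 mM DTT; 4.5 h RT; ATP depletion read by Kinase-Glo luminescence.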

For experiment [12] the target is unchanged. As to the kind of experiment: qHTS Assay for Inhibitors of CDC-like Kinase 4 (ADP-Glo Assay) (AID 1771). Also: % is scaled to controls: 0 for no effect and ±100 for the full control effect; nearly all actives have a fitted effect of over 70% in size. The settings on record: recombinant CLK4, ADP-Glo luminescence; series mostly up to 80 µM. Summed up: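 25 nM Clk4, 100 uM RS peptide, 1 uM ATP (final); 2 mM MgCl2, 0.5 mM EGTA, 2.5 mM DTT, 0.01% Triton X-100; 1 hr RT. ADP-Glo readout: ATP depletion 45 min, conversion/luciferase 30 min, luminescence.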

Experiment [13] shares this target. As to the kind of experiment: qHTS Assay for Inhibitors of CDC-like Kinase 4 (ADP-FP Assay) (AID 1795).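 Also: recombinant human CLK4 phosphorylating RS repeat peptide at 1 µM ATP; % is scaled to controls: 0 for no effect and ±100 for the full control effect; nearly all actives have a fitted effect of over 60% in size.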 As to conditions: Transcreener ADP fluorescence polarization; series mostly up to 50 µM. Summed up:
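Kinase activity was followed as ADP output, converted from fluorescence polarization with a calibration curve. Reactions ran one hour at low ATP (1 uM) with RS peptide substrate.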

The target in experiment [14] is Ubiquitin carboxyl-terminal hydrolase 1 (Homo sapiens) (UniProt O94782). As to the kind of experiment: Inhibitors of USP1/UAF1: Pilot qHTS (AID 504865).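 Also: rhodamine fluorescence freed from ubiquitin-rhodamine substrate followed over time; top concentration of the series differs between compounds; % is scaled to controls: 0 for no effect and ±100 for the full control effect; nearly all actives have a fitted effect of over 35% in size.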 The settings on record: purified USP1/UAF1, Ub-rhodamine cleavage fluorescence; series mostly up to 54.9 µM. The gist of the method:
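Enzyme-free wells gave the negative control, while test wells held 1nM USP1/UAF1 preincubated with compound for 15 min at room temperature. Ub-Rho at 150nM final started the reaction, and fluorescence at 480/540 nm was recorded kinetically.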

A short description of experiment [15]: Primary qHTS for small molecule stabilizers of the endoplasmic reticulum resident proteome: Secreted ER Calcium Modulated Protein (SERCaMP) assay (AID 1508630). Also: % is scaled to controls: 0 for no effect and ±100 for the full control effect. The settings on record: SH-SY5Y GLuc-SERCaMP (Gaussia luciferase released on ER calcium loss) secretion, thapsigargin, luminescence; series mostly up to 38.4 µM. The gist of the method:
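The SH-SY5Y reporter protocol was run at 3 concentrations up to 38.3 uM (primary) or 11 concentrations (follow-up): 16 h compound, 100 nM thapsigargin for 4 h, then extracellular luciferase luminescence.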

The target in experiment [16] is Cytochrome P450 3A4 (Homo sapiens) (UniProt P08684). As to the kind of experiment: qHTS Assay for Activators of Cytochrome P450 3A4 (AID 885). Also: nearly all actives have a fitted effect of over 65% in size. The settings on record: recombinant CYP3A4, Luciferin-PPXE luminescence, 60 min; series mostly up to 57.1 µM. The gist of the method: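 Luminescent readout of luciferin formed from 25 uM Luciferin-PPXE (KM level) by 20 nM CYP3A4 in 200 mM KPO4, with 60 min NADPH-driven reaction at room temperature after 10 min compound exposure. Ketoconazole (57 uM) defined 100% inhibition.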
Chain of Cytochrome P450 3A4 (Homo sapiens) (P08684 whole entry, looked up): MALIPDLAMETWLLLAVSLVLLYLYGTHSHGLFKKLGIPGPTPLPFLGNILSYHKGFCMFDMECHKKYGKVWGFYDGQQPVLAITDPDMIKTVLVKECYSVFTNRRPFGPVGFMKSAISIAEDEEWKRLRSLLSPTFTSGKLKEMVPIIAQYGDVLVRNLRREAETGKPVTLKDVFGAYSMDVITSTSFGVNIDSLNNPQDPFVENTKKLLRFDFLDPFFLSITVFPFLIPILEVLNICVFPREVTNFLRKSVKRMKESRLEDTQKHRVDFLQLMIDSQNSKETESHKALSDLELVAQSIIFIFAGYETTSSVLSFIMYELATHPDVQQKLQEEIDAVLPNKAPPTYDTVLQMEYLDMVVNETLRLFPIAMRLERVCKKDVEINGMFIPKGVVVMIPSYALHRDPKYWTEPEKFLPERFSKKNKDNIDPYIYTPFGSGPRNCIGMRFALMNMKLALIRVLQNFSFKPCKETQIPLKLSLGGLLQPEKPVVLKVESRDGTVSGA

The mark [17] stands for this setting: measured here: cell count channel max response.
Where [18] appears, read: measured here: lipid channel max response.

Records with an inconclusive call do not appear. The source made the active and inactive calls. Unless noted, calls follow the shape of the dose curve; as a rule, active = well fitted curve in the direction sought with a large enough effect; inconclusive = small, poorly fitted or top-dose-only effect, or another doubt; inactive = no such curve, though single readings can be large; an effect the other way counts as inactive or inconclusive.

Chain of Cytochrome P450 1A2 (Homo sapiens) (P05177 whole entry, looked up): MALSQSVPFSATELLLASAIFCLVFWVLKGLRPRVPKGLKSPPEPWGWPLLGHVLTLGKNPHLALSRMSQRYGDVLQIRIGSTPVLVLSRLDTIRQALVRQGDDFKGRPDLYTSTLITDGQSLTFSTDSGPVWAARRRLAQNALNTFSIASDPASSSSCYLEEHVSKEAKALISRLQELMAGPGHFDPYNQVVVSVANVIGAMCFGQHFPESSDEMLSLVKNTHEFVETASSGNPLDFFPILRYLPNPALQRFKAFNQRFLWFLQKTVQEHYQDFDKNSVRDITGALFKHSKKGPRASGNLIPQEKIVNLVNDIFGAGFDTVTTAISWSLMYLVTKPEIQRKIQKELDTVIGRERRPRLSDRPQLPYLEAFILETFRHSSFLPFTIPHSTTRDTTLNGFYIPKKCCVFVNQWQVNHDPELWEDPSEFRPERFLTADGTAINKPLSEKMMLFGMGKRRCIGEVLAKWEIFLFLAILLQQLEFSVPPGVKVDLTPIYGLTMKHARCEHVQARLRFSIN
Chain of Ubiquitin carboxyl-terminal hydrolase 1 (Homo sapiens) (O94782 whole entry, looked up): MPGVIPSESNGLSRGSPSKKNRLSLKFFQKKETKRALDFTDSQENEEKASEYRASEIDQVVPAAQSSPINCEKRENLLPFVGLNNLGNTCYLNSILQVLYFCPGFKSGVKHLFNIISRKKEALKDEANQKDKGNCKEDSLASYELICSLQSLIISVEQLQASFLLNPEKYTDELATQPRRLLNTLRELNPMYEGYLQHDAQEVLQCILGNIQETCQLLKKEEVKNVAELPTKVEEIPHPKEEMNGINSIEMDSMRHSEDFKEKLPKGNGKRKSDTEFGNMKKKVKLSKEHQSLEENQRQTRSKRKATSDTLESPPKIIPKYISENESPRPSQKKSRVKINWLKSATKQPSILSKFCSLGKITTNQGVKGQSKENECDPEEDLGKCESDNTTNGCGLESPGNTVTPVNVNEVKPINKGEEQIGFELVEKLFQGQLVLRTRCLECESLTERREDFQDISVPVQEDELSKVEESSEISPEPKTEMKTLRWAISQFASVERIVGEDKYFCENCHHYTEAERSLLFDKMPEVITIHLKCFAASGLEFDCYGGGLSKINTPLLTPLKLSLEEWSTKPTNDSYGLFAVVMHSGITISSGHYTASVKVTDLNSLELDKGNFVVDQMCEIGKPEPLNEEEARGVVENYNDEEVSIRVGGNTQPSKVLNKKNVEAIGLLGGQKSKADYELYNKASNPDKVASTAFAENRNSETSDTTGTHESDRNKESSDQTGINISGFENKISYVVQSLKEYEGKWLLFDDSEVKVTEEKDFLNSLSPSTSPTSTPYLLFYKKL
Chain of Lysosomal acid glucosylceramidase (Homo sapiens) (P04062 whole entry, looked up): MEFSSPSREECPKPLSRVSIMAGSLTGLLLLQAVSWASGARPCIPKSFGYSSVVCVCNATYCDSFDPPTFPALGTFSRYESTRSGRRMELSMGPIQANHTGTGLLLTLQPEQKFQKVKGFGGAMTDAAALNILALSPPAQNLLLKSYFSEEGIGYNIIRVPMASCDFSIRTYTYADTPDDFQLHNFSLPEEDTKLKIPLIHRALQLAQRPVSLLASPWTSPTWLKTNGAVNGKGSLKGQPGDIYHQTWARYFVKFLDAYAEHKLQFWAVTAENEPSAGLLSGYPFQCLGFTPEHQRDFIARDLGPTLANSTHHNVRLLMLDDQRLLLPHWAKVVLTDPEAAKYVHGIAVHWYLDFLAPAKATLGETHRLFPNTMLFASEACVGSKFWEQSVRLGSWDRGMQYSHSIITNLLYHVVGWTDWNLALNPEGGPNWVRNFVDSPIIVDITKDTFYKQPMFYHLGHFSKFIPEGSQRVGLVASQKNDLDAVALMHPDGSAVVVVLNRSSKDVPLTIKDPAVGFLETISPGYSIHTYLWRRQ
Chain of Dual specificity protein kinase CLK4 (Homo sapiens) (Q9HAZ1 whole entry, looked up): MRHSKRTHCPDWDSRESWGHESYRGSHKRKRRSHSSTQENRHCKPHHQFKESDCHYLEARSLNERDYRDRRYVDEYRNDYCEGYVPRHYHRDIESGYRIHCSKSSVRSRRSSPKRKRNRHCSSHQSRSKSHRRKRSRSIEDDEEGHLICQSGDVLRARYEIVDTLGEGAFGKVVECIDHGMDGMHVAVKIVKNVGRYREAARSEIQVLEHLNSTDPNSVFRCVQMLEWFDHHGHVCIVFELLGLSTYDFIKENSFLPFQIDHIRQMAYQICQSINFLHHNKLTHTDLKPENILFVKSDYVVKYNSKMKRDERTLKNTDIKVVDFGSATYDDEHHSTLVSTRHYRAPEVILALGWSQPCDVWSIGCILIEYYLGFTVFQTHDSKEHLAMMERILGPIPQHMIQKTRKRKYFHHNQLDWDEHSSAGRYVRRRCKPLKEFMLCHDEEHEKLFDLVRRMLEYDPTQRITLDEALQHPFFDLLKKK

For `Cc1noc(C)c1-c1cc(NC2CCNCC2)ncn1`, the Potency in experiment [1] was > 11.4 µM (inactive); in [3] it was 0.126 µM (active); in experiment [6], > 46 µM (inactive); in [7] it was > 46 µM (inactive). For the same molecule, the activity change, negative = inhibition in experiment [2] was 8.23% (inactive); in experiment [4], 8.17% (inactive); in experiment [10] it was 3.45% (inactive). The activity, negative = inhibition in experiment [5] was 5.01% (inactive). Further, the result in experiment [8] was inactive. The Potency result in [9], in experiment [11], in [12], in experiment [13], in experiment [14] and in [15] was “inactive” throughout. For the same molecule, the max response in experiment [10] (setting [17]) is -17.1%; in [10] (setting [18]), -14.9%.

On to `CN(C)c1ncc2nc(-c3cc(F)cc(F)c3)c(=O)n(CCC#N)c2n1`, for which the figures for the Potency in experiment [1], in experiment [6] and in [7] were > 11.4 µM (inactive), > 9.22 µM (inactive) and > 46 µM (inactive), respectively. The activity change, negative = inhibition in experiment [2] was 4.37% (inactive); in experiment [4] it was 29.2% (inactive); in experiment [10], 3.22% (inactive). The Potency result in [3], in experiment [9], in experiment [16], in experiment [11], in experiment [12] and in experiment [13] was “inactive” throughout. The Potency entry in experiment [14] and in experiment [15] was “inactive” throughout. Besides, the activity, negative = inhibition in [5] was 2.22% (inactive). Further, in experiment [8], the outcome was inactive. The max response in [10] (setting [17]) came out at 19.6%; in experiment [10] (setting [18]) it was 21.3%.

For `CC(=O)NCCNc1cc(-c2ccccc2C(F)(F)F)ncn1`, the Potency in experiment [1] was > 11.4 µM (inactive); in experiment [3], 25.1 µM (active); in experiment [6], > 46 µM (inactive); in experiment [7] it was > 46 µM (inactive). In addition, the activity change, negative = inhibition was 9.07% (inactive) in experiment [2], 15.3% (inactive) in [4] and 0.0704% (inactive) in experiment [10]. Besides, the activity, negative = inhibition in [5] was 6.62% (inactive). In experiment [8], the result was inactive. Moreover, the Potency entry in [9], in [11], in experiment [12], in [13], in experiment [14] and in experiment [15] was “inactive” in each case. Also, the figures for the max response in experiment [10] (setting [17]) and in experiment [10] (setting [18]) were 5.19% and 3.95%, respectively.

Take `Cc1nc2cnc(N3CCN(C)CC3)nc2n(CCC#N)c1=O`: the Potency in experiment [1] was > 11.4 µM (inactive); in [3], 12.6 µM (active); in experiment [6] it was > 9.22 µM (inactive); in [7], > 46 µM (inactive). Further, the activity change, negative = inhibition is 9.68% (inactive) in [2], -13.7% (inactive) in experiment [4] and 4.33% (inactive) in [10]. In addition, the activity, negative = inhibition in experiment [5] is -9.15% (inactive). Moreover, the molecule was classed as inactive in experiment [8]. In addition, the max response in experiment [10] (setting [17]) was 7.54%; in experiment [10] (setting [18]) it was 9.36%. Further, the Potency result in [11], in [12], in experiment [13], in experiment [14] and in experiment [15] was “inactive” throughout.

Consider `Cc1cnc(CNc2ccnc(-c3ccccc3C(F)(F)F)n2)cn1`, for which the Potency in [1] was > 11.4 µM (inactive); in [3], 15.8 µM (active); in experiment [6], > 46 µM (inactive); in experiment [7] it was > 46 µM (inactive). Moreover, the activity change, negative = inhibition is 2.04% (inactive) in experiment [2], 0.146% (inactive) in experiment [4] and 8.15% (inactive) in experiment [10]. The activity, negative = inhibition in experiment [5] is 2.4% (inactive). Also, in experiment [8], the result was inactive. The Potency result in experiment [9], in experiment [11], in experiment [12], in experiment [13], in experiment [14] and in experiment [15] was “inactive” throughout. For the same molecule, the max response in [10] (setting [17]) worked out at 12.9%; in experiment [10] (setting [18]) it was 20.7%.

Source of the values: PubChem BioAssay (NCATS).
